Results filed as inconclusive are left out. Calls of active or inactive are those of the source. The call rests on the fitted dose curve; in most records, active means well fitted antagonist curve with a large enough effect in the main read-out, with a control signal flat; inconclusive means small, poorly fitted or top-dose-only effect; inactive means no such curve, though single readings can be large or run the other way.

Chain of Neuropeptide S receptor (Homo sapiens) (Q6W5P4 whole entry, looked up): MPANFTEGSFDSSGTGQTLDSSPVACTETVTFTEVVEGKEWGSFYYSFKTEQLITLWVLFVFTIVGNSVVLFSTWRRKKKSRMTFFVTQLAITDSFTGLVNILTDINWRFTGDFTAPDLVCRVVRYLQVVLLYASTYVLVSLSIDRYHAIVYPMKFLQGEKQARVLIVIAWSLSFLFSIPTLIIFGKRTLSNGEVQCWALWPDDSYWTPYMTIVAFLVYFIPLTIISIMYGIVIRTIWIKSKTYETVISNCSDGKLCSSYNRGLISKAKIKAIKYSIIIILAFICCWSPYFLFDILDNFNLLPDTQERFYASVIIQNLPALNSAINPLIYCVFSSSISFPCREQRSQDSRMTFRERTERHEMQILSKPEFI

For the assay, the target named is Neuropeptide S receptor (Homo sapiens) (UniProt Q6W5P4). Kind of assay: Confirmation Concentration-Response Assay for Antagonists of the Neuropeptide S Receptor: Calcium Signal Transduction, SAR for Probe. The settings on record: CHO-NPSR cells, NPS-induced calcium fluorescence, FDSS; series mostly up to 19.3 µM. From the text:
NIH Chemical Genomics Center [NCGC] NIH Molecular Libraries Probe Production centers Network [MLPCN] MLPCN Grant: X01-DA026210-01 Assay Submitter (PI): Heilig, Markus Alexander NCGC Assay Overview: Neuropeptide S receptor (NPSR), previously known as GPR154, is a recently de-orphanized G protein coupled receptor. Its endogenous ligand is the 20 amino acids peptide Neuropeptide S (NPS). […] NPS and its receptor are found in various tissues. Specifically they are highly expressed in brain areas that have been implicated in modulation of arousal, stress and anxiety. Central administration of NPS in mice produces an unusual profile of activity by inducing wakefulness and arousal, while at the same time suppressing anxiety. Therefore, NPSR may represent a novel drug target for the treatment of sleep and anxiety disorders. To identify NPSR antagonists, we developed a cell-based assay with transfected NPS receptor. NPS can stimulate the production of cAMP as well as release intracellular calcium in Chinese hamster ovary cells stably expressing NPS receptor. This change in intracellular calcium can be detected using a calcium indicator dye on a calcium imaging plate reader system (FDSS).
NCGC Assay Protocol Summary: A Chinese hamster ovary (CHO) cell line stably expressing the NPS receptor (CHO-NPSR) was obtained from Dr. Heilig lab at NIAAA and maintained in F-12 Kaighn's media (Invitrogen, Carlsbad, CA, 21127) supplemented with 10 % FBS, 100 units/ml penicillin, 100 ug/ml streptomycin and 250 ug/ml geneticin at 37C, 5% CO2 in a humidified atmosphere. Before the assay, aliquots of cells were frozen and stored at -135C. The assay was performed on a FDSS-7000 kinetic plate reader in 1536-well format. For both agonist (1-220s) and antagonist (221-400s) phases, the maximums of kinetic fluorescence responses were converted separately into text files using the instrument's software data export utility. Data for agonist response were normalized to the controls for basal activity (DMSO only) and 100% activation (NPS). […] AC50 values were determined from concentration-response data modeled with the standard Hill equation. NPS 1536-well FDSS assay protocol: (1) Frozen CHO-NPSR cells were thaw, washed once with fresh media and resuspended in F-12 Kaighn's media supplemented with 10 % FBS, 100 units/ml penicillin and 100 ug/ml streptomycin. Cells were plated at 3 ul/well (1200 cells) to black, clear-bottom, tissue-culture treated 1536-well plates, and then cultured at 37C, 5 % CO2 for 16 to 30 hours. (2) Add 3 ul of calcium dye (from High Performance PBX Calcium Assay Kit, BD Biosciences). The calcium dye was prepared according to the manufactory's instruction. (3) Incubation at 37C, 5 % CO2 for 60 to 120 min. (4) Load plates to FDSS-7000. The following steps were performed on FDSS-7000. (5) Record fluorescent background (Ex 480 nm, Em 520-560 nm) for 10 s. (6) Add 23 nl/well of compound in DMSO solution. The final titration for each compound was between 0.6 nM and 46 uM. Record agonist response for 210 s. (7) Add 2 ul of stimulation reagent (1X HBSS buffer, 0.1% BSA, 60 nM NPS). Record antagonist response for 140 s. Keywords: MLSMR, MLPCN, NIH Roadmap, qHTS, NCGC, NPS, Neuropeptide S Antagonists
With `CCOC(=O)c1cnc(-n2nc(C)cc2C)nc1NC1CCCC1`, the Potency is 2.82 µM (active). `COc1ccc2c(c1)Oc1ncn(CCN3CCOCC3)c(=N)c1C2c1ccc(OC)c(OC)c1` (stereo not given): the Potency is 11 µM (active). Take `CN(C)C(=O)Oc1cccc([N+](C)(C)C)c1`: the Potency result was “inactive”.

As to `COc1cccc(C2c3c(ncn(-c4ccncc4)c3=N)Oc3ccc4ccccc4c32)c1` (stereo not given), the Potency was 4.38 µM (active). Regarding `C/C(=N\Nc1ncc(Cl)cc1Cl)c1ccccn1`, the Potency is 2.51 µM (active). Regarding `COc1cccc(C2c3c(ncn(-c4ccc(NC(C)=O)cc4)c3=N)Oc3ccc4ccccc4c32)c1` (stereo not given), the Potency was 5.52 µM (active). For `N=C1c2ccccc2CN1c1ccc(N2CCOCC2)c(S(=O)(=O)Nc2ccc(Cl)cc2)c1` the value was 1.41 µM (active); for `COc1cccc(C2c3c(ncn(-c4cccc(C#N)c4)c3=N)Oc3ccc4ccccc4c32)c1` (stereo not given), 4.38 µM (active); for `COc1cccc(C2c3c(ncn(-c4cccnc4)c3=N)Oc3ccc4ccccc4c32)c1` (stereo not given), 2.76 µM (active).

`Cc1c(P(=S)(c2ccccc2)c2ccccc2)[n+]2ccccc2n1CC(=O)c1ccccc1`: the Potency is 2.76 µM (active). Regarding `O=P(c1ccccc1)(c1ccccc1)c1cnc2ccccn12`, the Potency entry was “inactive”. As for `COc1ccc(C2c3c(n(Cc4ccccc4)cnc3=N)Oc3ccc4ccccc4c32)cc1OC` (stereo not given), the Potency result is “inactive”. In the case of `COc1cccc(C2c3c(ncn(-c4cccc(Br)c4)c3=N)Oc3ccc4ccccc4c32)c1` (stereo not given), the Potency is 4.38 µM (active). `COc1ccc(C2c3ccc4ccccc4c3Oc3ncn(CCN4CCOCC4)c(=N)c32)cc1OC` (stereo not given): the Potency is 8.74 µM (active). Turning to `Cc1cc2nc3ccc(=[N+](C)C)cc-3sc2cc1N`, the Potency entry was “inactive”. For `COc1cccc(C2c3c(ncn(-c4ccccc4C#N)c3=N)Oc3ccc4ccccc4c32)c1` (stereo not given) the value was 4.38 µM (active); for `COc1cccc(C2c3c(ncn(-c4ccccc4C(C)(C)C)c3=N)Oc3ccc4ccccc4c32)c1` (stereo not given), 4.38 µM (active); for `C[n+]1cc(C(O)(c2ccccc2)c2ccccc2)n2ccccc21`, “inactive”. On to `COc1ccc(C2c3c(n(CCCc4ccccc4)cnc3=N)Oc3ccc4ccccc4c32)cc1OC` (stereo not given), for which the Potency is 5.52 µM (active). In the case of `Cc1ccc(Nc2cc(C)nn2-c2nc(C)cc(C)n2)cc1`, the Potency result is “inactive”. Consider `COc1cccc(C2c3c(ncn(-c4ccc(F)cc4)c3=N)Oc3ccc4ccccc4c32)c1` (stereo not given), for which the Potency is 3.48 µM (active).

`CN(C)C(=S)N=Nc1[nH]c2ccccc2c1O`: the Potency entry is “inactive”.

On to `COc1ccc(C2c3c(N)nc(CCc4ccccc4)nc3Oc3ccc4ccccc4c32)cc1OC` (stereo not given), for which the Potency result is “inactive”. For `CCCN1C(=O)/C(=C\C=C2/C=CN(CC)c3ccccc32)SC1=S` the value was “inactive”. With `COc1ccc(C2C3=C(N=CN(CCN4CCOCC4)C3N)Oc3ccccc32)cc1OC` (stereo not given), the Potency result is “inactive”. Take `O=[N+]([O-])c1ccc(-c2nc(C(Cl)Cl)c3ccccc3n2)cc1`: the Potency entry was “inactive”. Consider `CC(=O)c1sc(-c2ccccc2)cc1NS(=O)(=O)c1ccccc1`, for which the Potency entry was “inactive”.

For the compound `NC(=O)OCC(COC(N)=O)c1ccccc1`, the Potency result is “inactive”. For `Cc1c(P(=S)(c2ccccc2)c2ccccc2)c2ccccc2n1CCCc1ccccc1` the value was “inactive”. Consider `COc1cc(/C=C2\SC(c3ccc(C)cc3)=NC2=O)cc(OC)c1O`, for which the Potency entry was “inactive”. For `c1ccc(P(c2ccccc2)c2cnc3ccccn23)cc1`, the Potency was 11 µM (active). With `COc1cccc(C2c3c(ncn(-c4ccccc4OC)c3=N)Oc3ccc4ccccc4c32)c1` (stereo not given), the Potency is 1.1 µM (active). `COc1cccc(C2c3c(ncn(-c4ccc(C(C)(C)C)cc4)c3=N)Oc3ccc4ccccc4c32)c1` (stereo not given): the Potency is 5.52 µM (active). On to `COc1cccc(N2CCN(c3ncnc4c3[nH]c3ccc(F)cc34)CC2C)c1` (stereo not given), for which the Potency was 0.631 µM (active). For the compound `Cc1ccc(NC(=S)NNC(C)(C)C)cc1`, the Potency entry was “inactive”.

For `COc1cccc(C2c3c(ncn(-c4cccc(Cl)c4)c3=N)Oc3ccc4ccccc4c32)c1` (stereo not given), the Potency is 8.74 µM (active).

On to `COc1ccc(C2c3c(ncn(CCc4ccccc4)c3=N)Oc3ccc4ccccc4c32)cc1OC` (stereo not given), for which the Potency entry was “inactive”. Turning to `COc1cccc(C2c3c(ncn(-c4ccc(Br)cc4)c3=N)Oc3ccc4ccccc4c32)c1` (stereo not given), the Potency is 2.76 µM (active). In the case of `COc1ccc(C2c3c(nc(CCCc4ccccc4)[nH]c3=O)Oc3ccc4ccccc4c32)cc1OC` (stereo not given), the Potency entry was “inactive”.

Turning to `COc1cccc(C2c3c(ncn(-c4ccc(C#N)cc4)c3=N)Oc3ccc4ccccc4c32)c1` (stereo not given), the Potency is 5.52 µM (active).

The values are drawn from PubChem BioAssay AID2567 (National Center for Advancing Translational Sciences (NCATS), 2010).
